This passage reports binding signal results from article PMC12136788.

The full ranking holds about 5,800 sequences; the median of “enrichment r” is about 0.68, and the highest 2% start at about 11. For the sample, the highest values were picked, then their nearest neighbours and some sequences at random.

Sequences and labels used below:
T1: UNK ZnF1-6 (called full-length) (human, UniProt Q9C0B0 30-357)
T1 sequence: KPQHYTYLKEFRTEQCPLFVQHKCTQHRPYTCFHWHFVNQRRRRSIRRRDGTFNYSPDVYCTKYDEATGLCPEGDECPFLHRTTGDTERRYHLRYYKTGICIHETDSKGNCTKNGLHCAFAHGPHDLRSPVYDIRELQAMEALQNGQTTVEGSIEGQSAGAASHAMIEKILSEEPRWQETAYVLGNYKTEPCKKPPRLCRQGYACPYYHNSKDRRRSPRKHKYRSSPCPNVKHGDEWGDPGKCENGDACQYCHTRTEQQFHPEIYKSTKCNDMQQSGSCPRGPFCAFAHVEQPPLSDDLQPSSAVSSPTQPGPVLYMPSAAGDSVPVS

B1: chr22:43879677:43880794:-|three_prime_utr|ENSG00000100341|control|control|control (ssRNA)
RNA: GGGAGUUCUACAGUCCGACGAUCGAGAAAGGAGGACAGCCACAGAGACACAUGUCUUACUUUCAGAAUUUCCACGGGGGGACUAGGAGGGCAGCAUUGCUGGGGAGAGGGGCUCCUGUUCUGCCGUGGAGCUGCCCACGGAGCCAACAGAGGAUUGAGCAUCA
B2: chr3:115809552:115809653:-|3pUTR|ENSG00000185565|unk|total|mutant (ssRNA)
RNA: GGGAGUUCUACAGUCCGACGAUCCUCCCUCACCUCUCCUCACCUCCACCCCCUCCCCAGAGCACCCGUCAUGCCGCAAAUGCCCGGAAGUGCCAUUUUCAUUUUCUCCACUGUGCGUGUGUGCUCAAGUCUUUCGCUCUCACGCAACAGAGGAUUGAGCAUCA
B3: chr4:145760401:145760502:-|3pUTR|ENSG00000151612|unk|FALSE|unique (ssRNA)
RNA: GGGAGUUCUACAGUCCGACGAUCUCCGUACUUUUCUCUGAAAGGAAUCUUGUCUUGUUAAACCCUAAAGAGAGUGUCCUUAAUAGCAAUCAGCACUUGUAAGCUUAUAUACUGGUGCAUUUGGUUUUCUGUUGGGUGAAUGCGCAACAGAGGAUUGAGCAUCA
B4: chr19:12699869:12699961:-|3pUTR|ENSG00000105576|msi1_unk|FALSE|overlapping (ssRNA)
RNA: GGGAGUUCUACAGUCCGACGAUCGAGGGUGGGGGUGUAGUUACUUCCCAGUUGGCCAGAAAACUGGGCCUUGCAGACCCCCUUAGCAUUUUUUCCCUUUUUUUCCUUCCCUGCUUUCUACUUCUUUGGGGAGCCCCUUGUGUUCAACAGAGGAUUGAGCAUCA
B5: chr12:53210768:53210868:-|3pUTR|ENSG00000172819|msi1_unk|FALSE|overlapping (ssRNA)
RNA: GGGAGUUCUACAGUCCGACGAUCAGGGGGGAUGCUGCUUAGCUGAUCCCGCCCUGACCCAGAGGAAGCCUCUAUUUAUUUAUUAGCUUUUGUUUACACCGUGGAAUUGACCCCUUCCUCCAGGGGUCUUGGGUGGGGGAGCCCCAACAGAGGAUUGAGCAUCA
B6: chr4:48579112:48579224:-|CDS|ENSG00000075539|unk|FALSE|bound_elsewhere (ssRNA)
RNA: GGGAGUUCUACAGUCCGACGAUCCUCUAUUGCCCUAGCUCGAUAGAUUUACAAACUUUAGCAGAAUGGAACUCUUCUCCUAUUAGCCACCAGUUUGAUGUGAUUAGUCCAUCACAUAUAUGGAUAUUUGCACAUGUGACCCAACAACAGAGGAUUGAGCAUCA
B7: chr17:50110931:50111032:+|3pUTR|ENSG00000005882|unk|FALSE|unique (ssRNA)
RNA: GGGAGUUCUACAGUCCGACGAUCUGUGCCCAGACAUGUGUGCUCAGGGUGGCUUUCUCCCUAGGACCUUCUGUGUAUAUAGUUAGUUUUAUAACCCUGAAUGCCCCCACCCUUCCCCUAAGCACACAGGGGUUAAAGCUGUGUCAACAGAGGAUUGAGCAUCA
B8: chr11:2944997:2945113:-|3pUTR|ENSG00000205531|unk|FALSE|unique (ssRNA)
RNA: GGGAGUUCUACAGUCCGACGAUCCUGUGUAGAGUAGGGCCCUGUUCUCCUUAGGAUGUUGCUUCUUGAUUUUUUUUUUUUUUUAGGGGUGGGUCAGGGUUGUGACACACCAGCCCAGGUGAGAGCUGCUGCGGGUCACCUCAUCAACAGAGGAUUGAGCAUCA
B9: chr15:74955373:74955475:-|3pUTR|ENSG00000178718|unk|FALSE|unique (ssRNA)
RNA: GGGAGUUCUACAGUCCGACGAUCGGACAGUUUUCCUUUCUAGUUUUCUUUCCCCUGCUUCAGAGGAGCAUCUCUGAGGGUUCUAGCUCUUUUAACACCCCUUUUCCCCCUGCUGGCCCAGAGGGAGACCCAGGACUGAACUCUCAACAGAGGAUUGAGCAUCA
B10: chr19:3536616:3536717:+|3pUTR|ENSG00000105325|msi1|total|mutant (ssRNA)
RNA: GGGAGUUCUACAGUCCGACGAUCACCGCCGCAGGGCCAGGCGGACGGCGUGAGGUUUGUGUUGGGGCUGGUUCUGCCCAUGCCCGGGGGUGGGGGAGCUCCCAGGACAGACCAGCCUUGUUUCUCAUGUAAUGCAGUGACGCUCAACAGAGGAUUGAGCAUCA
B11: chr20:63933867:63933968:+|3pUTR|ENSG00000101152|msi1|FALSE|unique (ssRNA)
RNA: GGGAGUUCUACAGUCCGACGAUCAUCAGAGUGGGCCCCUUGCCAGGUGGCUUUUCAGUUACAGAGUCCAGUGGACCAUUUUGUAGAACCAUGCAGCUCCCUGCGGAAGGUGGGGUAGGGUGGGAAAGAGGAGCAGGUCUGGAGCAACAGAGGAUUGAGCAUCA
B12: chr1:160214333:160214525:+|3pUTR|ENSG00000162734|msi1|FALSE|unique (ssRNA)
RNA: GGGAGUUCUACAGUCCGACGAUCCUACAGUGUUUUCCUUUGCACCGAUCCCCACCCCAAUUCAAUCCCGGAAGGGACUUACUUAGGAAACCCUUCUUUACUAGAUAUCCUGGCCCCCUGGGCUUGUGAACACCUCCUAGCCACCAACAGAGGAUUGAGCAUCA
B13: chr12:56205560:56205676:-|3pUTR|ENSG00000181852|unk|FALSE|unique (ssRNA)
RNA: GGGAGUUCUACAGUCCGACGAUCCUCUUGUGGCACAGGCCAUAAUUGUUCCAUAGACCCCUCUCUAGCCCUGUGACUGUAGUUAGUUACUUUGAUAAUUUUCUUUGGCCAUUGUUUGUUUAUAUUUCACAAACUCCACCUACUCAACAGAGGAUUGAGCAUCA
B14: chr17:27756765:27757353:-|three_prime_utr|ENSG00000007171|control|control|control (ssRNA)
RNA: GGGAGUUCUACAGUCCGACGAUCCAAGUCUUAUUUCCUCAACGUUGCUCCCCAUCAAGCCCUUUACUUGACCUCCUAACAAGUAGCACCCUGGAUUGAUCGGAGCCUCCUCUCUCAAACUGGGGCCUCCCUGGUCCCUUGGAGCAACAGAGGAUUGAGCAUCA
B15: chr17:49053040:49053141:+|3pUTR|ENSG00000159217|unk|FALSE|unique (ssRNA)
RNA: GGGAGUUCUACAGUCCGACGAUCCUCAGCUCCUGUGAGGGGUCUGGUUAGGAGAGAGCCAUUUUUAAGGACAGGGAGUUUUAUAGCCCUUUUCUACUUUCCUCCCCUCCUCCCAGUCCUUAUCAAUCUUUUUUCCUUUUUCCUCAACAGAGGAUUGAGCAUCA
B16: ENSG00000136451:be:win_3701|3pUTR|ENSG00000136451|bound_else_gene|NA|bound_elsewhere_windowed (ssRNA)
RNA: GGGAGUUCUACAGUCCGACGAUCUCUCUGGUGGGCUGGCAGUCAUAAUUCACAAUUCAGACAGCCCAGGCUUCCUCCACAGUGGUCCAAGGAGCAGUCCUCAGUGGGGGCAGGUGUGGGCCCUACCCCUAAGCUAGAAUGUGGCAACAGAGGAUUGAGCAUCA
B17: ENSG00000107863:be:win_451|CDS|ENSG00000107863|bound_else_gene|NA|bound_elsewhere_windowed (ssRNA)
RNA: GGGAGUUCUACAGUCCGACGAUCUUGGAACUUAGUGUUAUGCCAAAAGAUGAAGACAUUCUCCAAGUGCUACAGUUUACAAAGGAUGUCACAGCACUGGCAUAUUCUCAAGAUGCCUACCUGAAAGGCAACGAAGCUUAUAGCCAACAGAGGAUUGAGCAUCA
B18: chr9:96387934:96388035:-|3pUTR|ENSG00000165244|msi1|total|mutant (ssRNA)
RNA: GGGAGUUCUACAGUCCGACGAUCAAUAUUUUGUAAAUAUGGACUGCACAGUACAGGGCCGAAAACUACAUAUUGUGGGAAGCCCGAUUUUGCAAGUUUAAUGCAUUCAUUGGAAGCAGUUCUCACAGGAAGCACUUUCUGAAUCAACAGAGGAUUGAGCAUCA
B19: chr20:32237940:32238012:+|3pUTR|ENSG00000101346|msi1_unk|FALSE|overlapping (ssRNA)
RNA: GGGAGUUCUACAGUCCGACGAUCUUUCAAAGAUACAAAUAUUUACAUAGUUUUAAUCAUGUAAUAUAUACAAUUUAAUGUCCUAGUGUUUUACUUAAUAGUGUAUCAUGUUUUCCCUGUUGGUAUGUAGCCUGGAUAAAUGCUCAACAGAGGAUUGAGCAUCA
B20: chr17:3662948:3663056:-|3pUTR|ENSG00000213977|unk|total|mutant (ssRNA)
RNA: GGGAGUUCUACAGUCCGACGAUCAGUUUGAUACAAAAUGUUUUUAUCGUACUCUUUGGAGAUGCCCAUUCUACUUUUGAAUUCCGCUUUUACUAAUUCGCAUCUGGAAGCUCAGCAAGUGCACAAGCCUUACUUUGGUUACCGCAACAGAGGAUUGAGCAUCA
B21: chr5:76617584:76618642:-|CDS|ENSG00000164220|control|control|control (ssRNA)
RNA: GGGAGUUCUACAGUCCGACGAUCUGAUGGCUUAUAUUUUAUAUAUCUCAUAGCUUUGUGCCUGGGUAGUCUUAAUAGUUGCUUAGAUCCAUUCCUUUAUUUUCUCAUGUCAAAAACCAGAAAUCACUCCACUGCUUACCUUACCAACAGAGGAUUGAGCAUCA
B22: chr4:168927217:168927233:+|3pUTR|ENSG00000129116|msi1_unk|total|mutant (ssRNA)
RNA: GGGAGUUCUACAGUCCGACGAUCAACCACCCAAAUGACCAAGGCAUAUACCGUAUUUGGAGGAAUCAGGGGUUUGGAAGGAGCCGGGAGGAGAAUGAAGGAAAAUGCAACCAGCAUGAUUACCGUGUGUUCAUUCCGAUAAAACAACAGAGGAUUGAGCAUCA

The assay addresses T1, UNK ZnF1-6 (called full-length). Briefly: nsRBNS (natural sequence RNA bind-n-seq); RBNS binding buffer (assumed for nsRBNS): 25 mM Tris pH 7.5, 150 mM KCl, 3 mM MgCl2, 0.01% Triton X-100, 500 ug/ml BSA, 20 U/ml SUPERase-In, 4 C; UNK is unkempt and MSI1 is Musashi-1; names of the RNAs are library labels; protein concentration not given here; high values mean tight binding.
For B1, the binding signal was 1.05 enrichment R.

For B2, the binding signal worked out at 1.88 enrichment R.

On to B3, for which the binding signal amounted to 0.364 enrichment R.

Take B4: the binding signal came to 15.5 enrichment R.

B5 registered a binding signal of 2.83 enrichment R.

For B6, the binding signal was 1.85 enrichment R.

B7 came in with a binding signal of 6.79 enrichment R.

Consider B8, for which the binding signal came to 22 enrichment R.

The molecule B9 came in with a binding signal of 10.8 enrichment R.

B10: the binding signal amounted to 0.79 enrichment R.

Consider B11, for which the binding signal was found to be 1.29 enrichment R.

With B12, the binding signal worked out at 2.33 enrichment R.

In the case of B13, the binding signal amounted to 33.5 enrichment R.

B14 displayed a binding signal of 0.605 enrichment R.

Turning to B15, the binding signal is 3.9 enrichment R.

B16 had a binding signal of 0.776 enrichment R.

In turn, B17 showed a binding signal of 0.399 enrichment R.

Regarding B18, the binding signal was found to be 0.299 enrichment R.

Take B19: the binding signal came to 4.06 enrichment R.

Take B20: the binding signal was 0.437 enrichment R.

With B21, the binding signal was 4.63 enrichment R.

Take B22: the binding signal turned out to be 0.58 enrichment R.
